Consider three compounds from PubChem BioAssay (EPA / NIEHS).

Each structure is given as a SMILES string. Activity calls are given as the source filed them. Rule for the calls: active = hit-call score of the fitted dose curve at least 0.9, where 1 is the maximum; inactive = score below 0.9.

Assay [1] is described as follows: BSK_hDFCGF_SRB: Viability Assessment in the BioMAP Diversity Plus: hDFCGF Assay (AID 2283061).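 Note: cells exposed to compound for 24 h before the read.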 To be noted: primary human foreskin fibroblasts. The essentials:
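Readout is SRB absorbance at 560 nm, reflecting total protein in parallel cultures of human foreskin fibroblasts harvested 24 h after chemical dosing. Activity was fitted bidirectionally relative to DMSO.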

Read-out in assay [2]: TIMP metallopeptidase inhibitor 1 (TIMP1), TIMP1 (gene 7076)
As to the kind of experiment: BSK_hDFCGF_TIMP1: BioMAP Diversity Plus: hDFCGF Assay for TIMP metallopeptidase inhibitor 1 (TIMP1) Biomarker Activity (AID 2283062). To be noted: primary human foreskin fibroblasts; actives raise or lower the signal. The essentials:
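Human skin fibroblasts (primary), hDFCGF system; compound exposure 24 h; TIMP-1 by ELISA; bidirectional fit vs DMSO negative control; overt cytotoxicity by SRB in parallel wells.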

Read-out in assay [3]: Monokine induced gamma interferon (MIG), CXCL9 (gene 4283)
The assay can be described thus: BSK_hDFCGF_MIG: BioMAP Diversity Plus: hDFCGF Assay for Monokine induced gamma interferon (MIG) Biomarker Activity (AID 2283063). To be noted: primary human foreskin fibroblasts; actives raise or lower the signal. The essentials:
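Chemicals were added to primary human foreskin fibroblast cultures, which were sampled 24 h later. MIG levels were then quantified by ELISA and responses fitted in both directions relative to DMSO.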

Read-out in assay [4]: Matrix Metallopeptidase 1 (MMP1), MMP1 (gene 4312)
The assay can be described thus: BSK_hDFCGF_MMP1: BioMAP Diversity Plus: hDFCGF Assay for Matrix Metallopeptidase 1 (MMP1) Biomarker Activity (AID 2283064). To be noted: primary human foreskin fibroblasts; actives raise or lower the signal. The essentials: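 hDFCGF primary fibroblasts (human foreskin); chemical added; 24 h; MMP1 by ELISA; bidirectional fit vs DMSO.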

Read-out in assay [5]: Plasminogen activator inhibitor-1 (PAI1), SERPINE1 (gene 5054)
As to the kind of experiment: BSK_hDFCGF_PAI1: BioMAP Diversity Plus: hDFCGF Assay for Plasminogen activator inhibitor-1 (PAI1) Biomarker Activity (AID 2283066). To be noted: primary human foreskin fibroblasts; actives raise or lower the signal. The essentials:
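Human foreskin fibroblasts in the hDFCGF system were dosed with compound for 24 h; PAI-1 was quantified by ELISA. Bidirectional curve fitting used DMSO as negative control and baseline.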

Read-out in assay [6]: Intercellular Adhesion Molecule 1 (ICAM1), ICAM1 (gene 3383)
As to the kind of experiment: BSK_KF3CT_ICAM1: BioMAP Diversity Plus: KF3CT Assay for Intercellular Adhesion Molecule 1 (ICAM1) Biomarker Activity (AID 2283067). To be noted: primary human keratinocytes with fibroblasts; actives raise or lower the signal. The essentials: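 ICAM-1 levels are measured by ELISA 24 h after dosing a primary human co-culture of keratinocytes and foreskin fibroblasts. Activity in either direction is fitted relative to DMSO vehicle.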

Read-out in assay [7]: Interferon-gamma inducible Protein 10 (IP10), CXCL10 (gene 3627)
The assay can be described thus: BSK_KF3CT_IP10: BioMAP Diversity Plus: KF3CT Assay for Interferon-gamma inducible Protein 10 (IP10) Biomarker Activity (AID 2283068). To be noted: primary human keratinocytes with fibroblasts; actives raise or lower the signal. The essentials: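 In a primary skin co-culture of keratinocytes and fibroblasts, IP-10 is quantified by ELISA at 24 h after dosing. SRB staining of parallel wells monitors overt toxicity. Curves are fitted both directions against DMSO.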

Assay [8] in a line: BSK_KF3CT_SRB: Viability Assessment in the BioMAP Diversity Plus: KF3CT Assay (AID 2283069).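 Note: total protein by sulforhodamine B staining as a cytotoxicity measure; read 24 h after compound addition; fitted for both signal gain and loss against DMSO baseline.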 To be noted: primary human keratinocytes with fibroblasts. The essentials: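 Keratinocytes co-cultured with foreskin fibroblasts (human primary); chemical added, 24 h; fix 10% TCA, stain 0.1% SRB, A560. Bidirectional fit vs DMSO.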
Read-out in assay [9]: Interleukin-1 alpha (IL1a), IL1A (gene 3552)
The assay can be described thus: BSK_KF3CT_IL1a: BioMAP Diversity Plus: KF3CT Assay for Interleukin-1 alpha (IL1a) Biomarker Activity (AID 2283070). To be noted: primary human keratinocytes with fibroblasts; actives raise or lower the signal. The essentials:
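Chemicals were dosed onto co-cultured human keratinocytes and foreskin fibroblasts, IL-1a was quantified by ELISA at 24 h, and activity was fitted in both directions relative to DMSO controls.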

Read-out in assay [10]: TIMP metallopeptidase inhibitor 2 (TIMP2), TIMP2 (gene 7077)
As to the kind of experiment: BSK_KF3CT_TIMP2: BioMAP Diversity Plus: KF3CT Assay for TIMP metallopeptidase inhibitor 2 (TIMP2) Biomarker Activity (AID 2283071). To be noted: primary human keratinocytes with fibroblasts; actives raise or lower the signal. The essentials: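 Human primary keratinocyte/foreskin fibroblast co-culture dosed with chemical and sampled at 24 h. TIMP-2 levels quantified by ELISA; bidirectional fitting against DMSO negative control as baseline.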

Read-out in assay [11]: Transforming growth factor beta 1 (TGFb1), TGFB1 (gene 7040)
The assay can be described thus: BSK_KF3CT_TGFb1: BioMAP Diversity Plus: KF3CT Assay for Transforming growth factor beta 1 (TGFb1) Biomarker Activity (AID 2283072). To be noted: primary human keratinocytes with fibroblasts; actives raise or lower the signal. The essentials: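 Human keratinocyte plus foreskin fibroblast primary co-culture, dosed with chemical for 24 h. TGF-b1 quantified by ELISA. Activity fitted bidirectionally against DMSO negative control as baseline.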

Read-out in assay [12]: Matrix Metallopeptidase 9 (MMP9), MMP9 (gene 4318)
As to the kind of experiment: BSK_KF3CT_MMP9: BioMAP Diversity Plus: KF3CT Assay for Matrix Metallopeptidase 9 (MMP9) Biomarker Activity (AID 2283074).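 For AC50: MMP9 protein level quantified by ELISA in the co-culture.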 To be noted: primary human keratinocytes with fibroblasts; actives raise or lower the signal. The essentials: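 Human keratinocyte/foreskin fibroblast co-culture; compound added; 24 h; MMP-9 by ELISA; bidirectional fit vs DMSO baseline.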

Read-out in assay [13]: urokinase plasminogen activator (uPA), PLAU (gene 5328)
The assay can be described thus: BSK_KF3CT_uPA: BioMAP Diversity Plus: KF3CT Assay for urokinase plasminogen activator (uPA) Biomarker Activity (AID 2283075). To be noted: primary human keratinocytes with fibroblasts; actives raise or lower the signal. The essentials: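 ELISA readout of uPA, analyzed for signal gain or loss relative to DMSO, from a human primary keratinocyte–foreskin fibroblast co-culture measured 24 h after chemical treatment.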

Read-out in another assay: CD40, CD40 (gene 958)
As to the kind of experiment: BSK_LPS_CD40: BioMAP Diversity Plus: LPS Assay for CD40 Biomarker Activity (AID 2283076). To be noted: primary human HUVEC with PBMC; actives raise or lower the signal. The essentials: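 Cells were dosed, incubated 24 h, then assayed for CD40 by ELISA. Gain or loss of signal was analysed relative to DMSO controls. The culture paired human umbilical vein endothelium with peripheral blood mononuclear cells.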

Read-out in assay [14]: E-selectin (Homo sapiens) (UniProt P16581)
As to the kind of experiment: BSK_LPS_Eselectin: BioMAP Diversity Plus: LPS Assay for Eselectin Biomarker Activity (AID 2283077). To be noted: primary human HUVEC with PBMC; actives raise or lower the signal. The essentials: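 Primary human vascular co-culture (endothelium plus PBMC) was dosed with chemical, then E-selectin quantified by ELISA at 24 h. Endpoint values derive from bidirectional curve fitting relative to DMSO.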

A short description of assay [15]: BSK_LPS_SRB: Viability Assessment in the BioMAP Diversity Plus: LPS Assay (AID 2283079).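 Note: total protein by sulforhodamine B absorbance as a cytotoxicity measure; measured one day after compound addition; fitted in both directions against DMSO so loss or gain of signal counts.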 To be noted: primary human HUVEC with PBMC. The essentials:
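Readout is SRB absorbance at 560 nm (0.1% stain, TCA-fixed parallel cultures) as a total-protein cytotoxicity measure. Cells: primary human umbilical vein endothelium plus peripheral blood mononuclear cells, 24 h after chemical exposure; DMSO served as baseline.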

Read-out in assay [16]: Interleukin-1 alpha (IL1a), IL1A (gene 3552)
As to the kind of experiment: BSK_LPS_IL1a: BioMAP Diversity Plus: LPS Assay for Interleukin-1 alpha (IL1a) Biomarker Activity (AID 2283080). To be noted: primary human HUVEC with PBMC; actives raise or lower the signal. The essentials:
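ELISA read-out of IL-1 alpha from a human primary vascular co-culture (endothelium plus PBMC) under LPS, sampled 24 hours post-dosing. Activity was fitted in both directions relative to DMSO controls.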

Read-out in assay [17]: Vascular cell adhesion molecule 1 (VCAM1), VCAM1 (gene 7412)
As to the kind of experiment: BSK_hDFCGF_VCAM1: BioMAP Diversity Plus: hDFCGF Assay for Vascular cell adhesion molecule 1 (VCAM1) Biomarker Activity (AID 2283065).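 Note: VCAM-1 protein level quantified by ELISA after 24 h chemical exposure.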 To be noted: primary human foreskin fibroblasts; actives raise or lower the signal. The essentials: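 Human foreskin fibroblast primary cells, chemical exposure 24 h; VCAM-1 by ELISA; bidirectional fit, DMSO = negative control/baseline.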

Read-out in assay [18]: C-C motif chemokine 2 (Homo sapiens) (UniProt P13500)
The assay can be described thus: BSK_KF3CT_MCP1: BioMAP Diversity Plus: KF3CT Assay for Monocyte Chemoattractant Protein 1 (MCP1/CCL2) Biomarker Activity (AID 2283073). To be noted: primary human keratinocytes with fibroblasts; actives raise or lower the signal. The essentials:
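ELISA readout of MCP-1 after 24 h chemical dosing of a human skin primary co-culture of keratinocytes and foreskin fibroblasts. Activity was fitted in both directions against DMSO.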

Read-out in assay [19]: Interleukin-8 (IL8), CXCL8 (gene 3576)
The assay can be described thus: BSK_LPS_IL8: BioMAP Diversity Plus: LPS Assay for Interleukin-8 (IL8) Biomarker Activity (AID 2283078). To be noted: primary human HUVEC with PBMC; actives raise or lower the signal. The essentials:
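Readout is IL-8 by ELISA, taken 24 h after compounds were added to LPS-stimulated endothelial/PBMC co-cultures. Both increases and decreases relative to DMSO control were scored through bidirectional fitting.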

Chain of E-selectin (Homo sapiens) (P16581 whole entry, looked up): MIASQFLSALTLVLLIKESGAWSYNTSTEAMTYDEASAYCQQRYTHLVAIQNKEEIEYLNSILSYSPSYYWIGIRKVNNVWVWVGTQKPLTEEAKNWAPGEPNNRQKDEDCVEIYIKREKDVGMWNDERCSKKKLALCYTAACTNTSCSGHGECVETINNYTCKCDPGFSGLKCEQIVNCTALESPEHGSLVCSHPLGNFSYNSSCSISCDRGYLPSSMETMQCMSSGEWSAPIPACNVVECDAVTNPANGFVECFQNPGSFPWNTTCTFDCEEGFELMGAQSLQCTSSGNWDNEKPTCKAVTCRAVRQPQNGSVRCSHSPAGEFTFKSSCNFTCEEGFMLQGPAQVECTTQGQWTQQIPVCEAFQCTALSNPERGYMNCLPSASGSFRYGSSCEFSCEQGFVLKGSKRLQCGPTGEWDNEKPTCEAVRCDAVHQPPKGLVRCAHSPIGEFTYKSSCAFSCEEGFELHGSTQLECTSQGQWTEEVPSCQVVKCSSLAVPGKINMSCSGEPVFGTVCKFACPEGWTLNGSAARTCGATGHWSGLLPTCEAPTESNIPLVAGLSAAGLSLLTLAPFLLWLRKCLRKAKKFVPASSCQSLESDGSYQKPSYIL

With `CC(C)(O)C(=O)Nc1ccc([N+](=O)[O-])c(C(F)(F)F)c1`, the result in [1], in assay [2], in [3], in assay [4], in assay [5] and in [6] was inactive. Moreover, the result in assay [7], in assay [8], in [9], in assay [10], in assay [11] and in assay [12] was inactive. The outcome in assay [13] is “inactive”; with CD40, CD40 (gene 958), “inactive”; in assay [14], “inactive”; in [15], “inactive”; in [16] it was “inactive”.

As a reminder, the AC50 is the concentration giving half of the maximal activity seen. On to `Oc1ccc(C(c2ccc(O)cc2)(C(F)(F)F)C(F)(F)F)cc1`, for which the AC50 is 13.7 µM (active) in [1]; 15.8 µM (active) in [2]; 7.41 µM (active) in assay [17]; 12.8 µM (active) in [5]; 37.7 µM (active) in [6]; 17.3 µM (active) in assay [7]. The AC50 in assay [8] is 24.1 µM (active); in assay [9], 32.1 µM (active); in assay [10] it was 21.1 µM (active); in [11], 23.7 µM (active); in assay [18] it was 17.7 µM (active); in assay [12] it was 20 µM (active). Moreover, the AC50 in assay [13] is 34.2 µM (active); with CD40, CD40 (gene 958), 18 µM (active); in assay [14], 32.4 µM (active); in assay [19], 32.1 µM (active); in [15], 28 µM (active); in [16] it was 20.2 µM (active).

Consider `Clc1ccc(Cl)cc1`, for which the result in assay [1], in [2], in [3], in assay [4], in assay [5] and in [6] was inactive. Further, the outcome in assay [7], in assay [8], in [9], in assay [10], in assay [11] and in assay [12] was inactive. Besides, the outcome was “inactive” in [13]; “inactive” with CD40, CD40 (gene 958); “inactive” in assay [14]; “inactive” in assay [19]; “inactive” in [15]; “inactive” in assay [16].
